Screens deposited in PubChem BioAssay by several laboratories.
The list is not random: actives were taken first. Their share in the collection is about 7.1%.
Pyk2 oligo antag: antagonists of human Pyk2 oligomerization | Q293 cells, Pyk2 FERM NanoBiT luminescence; stronger effect = lower value | z-score (the deposit names both 25 µM and 10 µM) | AID 1347419 | 99,000 compounds, 0.83% hits | Q14289;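 active means Z-score of -3 or lower, scaled per plate to the spread of control and sample wells; inactive means z-score above -3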;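 further: negative z-score means lost luminescence so less FERM oligomerization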
Cav3 T inh: human Cav3.2 channel inhibition, primary screen | O95180 | Cav3.2-expressing cells, Fluo-4 calcium fluorescence FDSS; stronger effect = lower value | B-score at 10 µM | 100,000 compounds, 4% hits | AID 449739;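 active means single-dose well whose peak fluorescence ratio is a statistical outlier from its plate by either plate-standardised score or position-corrected B-score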
M1 agonist: activates the M1 muscarinic receptor | 64,000 compounds, 3% hits | B-score at 10 µM | CHO-M1 cells, Fluo-4 calcium fluorescence, agonist mode; stronger effect = higher value;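 active means fluorescence rise, raw or as B-score row- and column-corrected plate score, outside the 99.7% band of its plate's samples, either direction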
M1 antagonist: antagonists of rat M1 muscarinic receptor | CHO-M1 cells, Fluo-4 calcium, ACh EC80 antagonist mode; stronger effect = lower value | B-score at 10 µM | 64,000 compounds, 3.4% hits;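 active means calcium fluorescence response, raw or row-and-column corrected B-score, differing from the plate sample mean either way at a set confidence level, mostly lower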
Target sequence (P08482 whole entry, looked up): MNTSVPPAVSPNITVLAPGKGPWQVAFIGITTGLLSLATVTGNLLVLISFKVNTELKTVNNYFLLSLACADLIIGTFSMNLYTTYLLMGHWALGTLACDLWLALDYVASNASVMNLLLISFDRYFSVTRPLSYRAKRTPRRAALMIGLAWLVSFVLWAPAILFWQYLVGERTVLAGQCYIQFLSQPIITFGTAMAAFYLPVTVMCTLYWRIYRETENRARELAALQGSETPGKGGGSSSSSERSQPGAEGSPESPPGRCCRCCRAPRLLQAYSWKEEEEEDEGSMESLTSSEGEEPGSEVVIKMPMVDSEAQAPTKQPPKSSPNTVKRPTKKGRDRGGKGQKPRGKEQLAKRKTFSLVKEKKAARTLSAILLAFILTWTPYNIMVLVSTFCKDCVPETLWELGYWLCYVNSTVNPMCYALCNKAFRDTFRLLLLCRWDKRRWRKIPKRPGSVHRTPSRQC
Of the large screens only hits and unclear results are named; the others gave an inactive call.

Cc1cc(Cl)c(S(=O)(=O)N2CCN(c3ccc(F)cc3)CC2)cc1OCC(=O)NC1CCCCC1	Cav3 T inh -5.2 (no result: M1 agonist, M1 antagonist)
Cc1cccc(-[n+]2c(C)cc(C)c3c(=O)[nH]c(=O)[nH]c32)c1	none (no result: Cav3 T inh, M1 agonist, M1 antagonist)
CSc1nnc(-c2sc3cc(C(F)(F)F)cnc3c2-c2ccccc2)n1C	Pyk2 oligo antag -3.1 (no result: M1 agonist, M1 antagonist)
Cc1cccc(C)c1NC(=O)/C(=C/c1ccco1)c1ccccc1	Cav3 T inh -8.61 (no result: M1 agonist, M1 antagonist)
CCOC(=O)CC(NC(=O)c1ccco1)c1ccccc1Cl (centres undefined)	none
CCOc1ccc(NC(=O)c2ccccc2OCC(=O)c2ccccc2)cc1	none (no result: M1 agonist, M1 antagonist)
Cc1cc(C(=O)NCC(=O)OC(C(=O)Nc2cc(C(F)(F)F)ccc2Cl)c2ccccc2)ccc1[N+](=O)[O-] (centres undefined)	Cav3 T inh -9 (no result: M1 agonist, M1 antagonist)
CC(=O)N(Cc1ccco1)C1(C(=O)NC2CCCCC2)CCCCC1	M1 antagonist 2.07
CCOC(=O)C1CCCN(S(=O)(=O)c2ccc(F)c(C(=O)Nc3ccc(F)c(F)c3)c2)C1 (centres undefined)	none (no result: M1 agonist, M1 antagonist)
CC(C)n1c(SCC(=O)Nc2ccccc2N2CCOCC2)nc2c1c(=O)n(C)c(=O)n2C	none (no result: M1 agonist, M1 antagonist)
COC/C=C/C1=CC2=CC(=O)C(C)(OC(=O)c3cnc4ccccc4n3)C(=O)C2=CN1CCc1c[nH]c2ccccc12 (centres undefined)	none (no result: Pyk2 oligo antag, M1 agonist, M1 antagonist)
COc1ccc(C(=O)C(OC(=O)CNC(=O)c2ccco2)c2ccccc2)cc1 (centres undefined)	none
CN1CCc2nc(SCC(=O)Nc3ccc(OC(F)(F)F)cc3)c(C#N)c(-c3cccs3)c2C1	none (no result: Cav3 T inh, M1 agonist, M1 antagonist)
CCCC(=O)N(CCN(C(=O)CCC)c1ccccc1)c1ccccc1	Cav3 T inh -4.1 (no result: M1 agonist, M1 antagonist)
C=CCc1ccc(OC(=O)c2ccccc2)c(OC)c1	none (no result: Pyk2 oligo antag, M1 agonist, M1 antagonist)
CCOC(=O)C1CCN(C(c2cc3ccc(C)c(C)c3[nH]c2=O)c2nnnn2C2CCCCC2)CC1 (centres undefined)	none
O=C(CSc1nnnn1C1CCCC1)Nc1cccc(NC(=O)c2ccco2)c1	none
COc1ccc(NC(=O)CSc2nnc(C3CCCCC3)n2-c2ccccc2)cc1	Cav3 T inh -6.1 (no result: M1 agonist, M1 antagonist)
Cc1cccc(-c2noc(CN(C(=O)c3ccc4c(c3)OCO4)C(C)C)n2)c1	Cav3 T inh -5.1
COc1ccnc(NCc2cccnc2)c1C#N	none (no result: M1 agonist, M1 antagonist)
COc1cc(NC(=O)CSc2nccc(C)n2)c(C(=O)O)cc1OC	M1 antagonist 1.2
O=C(c1ccco1)N(CCC(c1ccccc1)c1ccco1)Cc1ccco1 (centres undefined)	Cav3 T inh -12 (no result: M1 agonist, M1 antagonist)
Cc1cc(Cl)ccc1OCC(=O)N1CC(C)CC(C)C1 (centres undefined)	Cav3 T inh -5.3
O=C(Nc1cccc(F)c1)N1CC=C(c2ccc(Cl)cc2)CC1	Cav3 T inh -7.4 (no result: M1 agonist, M1 antagonist)
COc1ccc(C(=O)Nc2oc(-c3ccccc3)c(-c3ccccc3)c2C#N)cc1OC	none
CCOC(=O)CS(=O)(=O)c1nc(-c2ccc(F)cc2)cc(C(F)(F)F)n1	M1 agonist 4.38
O=C(NCc1ccc(F)cc1)c1cc(S(=O)(=O)N2CCOCC2)ccc1F	Cav3 T inh -5.24
COc1ccc(NC(=O)CSc2nccc(C)n2)cc1	none
CCn1cc(C(=O)NCc2ccco2)c(=O)c2cc(S(=O)(=O)N3CC(C)CC(C)C3)ccc21 (centres undefined)	Cav3 T inh -8.1
CCN(CC)c1ccc2cc(C(C)=O)c(=O)oc2c1	Cav3 T inh -10 (no result: M1 agonist, M1 antagonist)
C=CCOC(=O)C1=C(C)OC(N)=C(C#N)C1c1ccc2c(c1)OCO2 (centres undefined)	none
O=C(Nc1ccc2c(c1)OCO2)N1CCN(C/C=C/c2ccccc2)CC1	none
COCc1cc(C)nc(OCC(=O)N/N=C\c2cc(C)n(-c3cccc(C(F)(F)F)c3)c2C)c1C#N	Cav3 T inh -4.85 (no result: M1 agonist, M1 antagonist)
CC1=C(OC(=O)c2ccccc2)C(C)(C)C(c2ccc(Br)cc2)OC1=O (centres undefined)	Cav3 T inh -7.14 (no result: M1 agonist, M1 antagonist)
O=c1[nH]c(SCc2cccc(F)c2)nc2c1CCCC2	none (no result: Cav3 T inh, M1 agonist, M1 antagonist)
CCOC(=O)C1CCCN(S(=O)(=O)c2ccc(OC)c3ccccc23)C1 (centres undefined)	Cav3 T inh -4
Cc1nn(C)cc1C(C(=O)NC1CCCCC1)N(C(=O)Cc1cccs1)c1ccc(C(C)C)cc1 (centres undefined)	Cav3 T inh -5.26 (no result: M1 agonist, M1 antagonist)
CC(C)N(C(=O)CSc1nnc(-c2cc3ccccc3cc2O)n1Cc1ccco1)C(C)C	Cav3 T inh -6.6
N#Cc1ccc(OCc2nnc(SCC(=O)N3CCCc4ccccc43)n2-c2ccccc2)cc1	Cav3 T inh -7.4
Cc1cc(-n2ccc(=O)[nH]c2=O)nc(-c2ccccc2)n1	none
CCC(C)(C(=O)NC1CCCCC1)N(C)C(=O)c1ccccn1 (centres undefined)	none
COc1cccc(C(=O)N(Cc2ccc3c(c2)OCO3)Cc2nc3ccccc3c(=O)[nH]2)c1	Pyk2 oligo antag -3.4
Fc1ccc2c(c1)C(c1ccncc1)=NNC(c1cccnc1)=N2	none (no result: M1 agonist, M1 antagonist)
CN1CCc2nc(SCC(=O)Nc3cccc(F)c3)c(C#N)c(-c3cccs3)c2C1	Pyk2 oligo antag -3.12 (no result: Cav3 T inh, M1 agonist, M1 antagonist)
Cn1c(SCC(=O)N2CCCc3ccccc32)nnc1-c1cccs1	none
Cc1ccc(NC(=O)c2cc([N+](=O)[O-])ccc2NCc2cccnc2)cc1	none (no result: M1 agonist, M1 antagonist)
CCN(CC)C(=O)N1CCc2ccccc2C1CN1C(=O)c2ccccc2C1=O (centres undefined)	Cav3 T inh -4.2 (no result: M1 agonist, M1 antagonist)
O=c1oc2c(CN3CCCCCC3)c(O)ccc2cc1-c1nc2ccccc2[nH]1	M1 agonist 248, M1 antagonist -17 (no result: Pyk2 oligo antag, Cav3 T inh)
O=C(/C=C/c1ccccc1Cl)NC(=S)Nc1ccccc1C(=O)NC1CCCCC1	none (no result: M1 agonist, M1 antagonist)
CCN(CC)c1ccc2cc(-c3nnc(-c4ccncc4)o3)c(=O)oc2c1	Cav3 T inh -4, M1 agonist 401, M1 antagonist -15
O=S(=O)(NC1CC2CCC1C2)c1ccc(Br)s1 (centres undefined)	Cav3 T inh -4.87
CCSc1nnc(-c2sc3nnc(-c4ccccc4)c(-c4ccccc4)c3c2N)o1	Cav3 T inh -5.6 (no result: M1 agonist, M1 antagonist)
Cc1ccc(CN2[C@@H](CC(C)C)COCCS2(=O)=O)cc1	none (no result: Pyk2 oligo antag, M1 agonist, M1 antagonist)
COc1ccc(C(=O)Nc2oc(-c3ccccc3)c(-c3ccccc3)c2C#N)cc1	Cav3 T inh -7 (no result: M1 agonist, M1 antagonist)
CN(C)S(=O)(=O)c1cccc(C(=O)N2CCc3ccccc32)c1	M1 antagonist 1.3 (no result: Cav3 T inh)
Cc1c(C(=O)COC(C)(C)C)[nH]c2ccccc12	none (no result: Cav3 T inh)
C/C=C(\C)C(=O)Nc1cccc(C2=NOC3(C2)C[C@H](C(N)=O)N(C(=O)C(c2ccccc2)c2ccccc2)C3)c1 (some centres undefined)	none (no result: Pyk2 oligo antag, M1 agonist, M1 antagonist)
Cn1nc(C(F)(F)F)c(/C=N/OC(=O)c2ccccc2)c1SCc1ccc(Cl)cc1	none (no result: M1 agonist, M1 antagonist)
O=c1cc(-c2c(F)c(F)c(F)c(F)c2F)oc2c(F)c(F)c(F)c(F)c12	none (no result: Pyk2 oligo antag)
CCn1cc(C(=O)NC2CCC(C)CC2)c(=O)c2cc(S(=O)(=O)N3CCCCC3)ccc21 (centres undefined)	Cav3 T inh -7.2 (no result: Pyk2 oligo antag)
CCC(C)(C(=O)NC1CCCCC1)N(Cc1ccco1)C(=O)Cc1cccs1 (centres undefined)	Cav3 T inh -4.68 (no result: M1 agonist, M1 antagonist)
COC(=O)c1ccc2c(=O)n(CCCCCC(=O)O)c(=S)[nH]c2c1	none (no result: Cav3 T inh, M1 agonist, M1 antagonist)
O=S(=O)(NCCSc1ccccc1)c1ccc2c(c1)OCCO2	Cav3 T inh -5
CC(C)N(Cc1nc(-c2ccccc2)no1)C(=O)C(C)(C)C	none
